This passage reports viability results from PubChem BioAssay.

Structures are written as SMILES. Results filed as inconclusive are left out. Activity calls are given as the source filed them.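 How the source made its calls, unless noted: active means viability at or below 27.92% in each of two runs, the all-compound median minus 4 SD; inconclusive means no clear call, values can overlap the other calls; inactive means the rest.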

One may read the viability as a read-out of living cells in per cent, often relative to untreated cells.

A short description of the first assay: viability of HCT116 without oncogenic beta-catenin – human colon tumor cells, pilot screen (AID 823;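 active means cell viability at or below a set limit in both duplicate runs, the limit being the all-compound median minus 4 SD, cut at about 23% in these data, passing the limit was not always enough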;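 further: 0% = wells killed by 20 µM Hyamine and 100% = untreated DMSO cell wells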). As to conditions: HCT116 beta-catenin knockout viability, CellTiter-Glo, 60 h; at 10 µM; stronger effect = lower value.
Turning to `CCc1nnc(NC(=O)c2ccc(S(=O)(=O)N(CC)CC)cc2)s1`, the viability was 104% (inactive).
Same read-out and setting: under `Cc1ccc(Cl)cc1N1CCN(C(=O)c2cc3c(=O)n(C)c4ccccc4c3n2C)CC1` stands 20.4% (active); under `CCOc1ccc2nc3ccc4[nH]onc4c3c2c1`, 74.8% (inactive); under `COc1ccccc1C1CC(c2ccc(Cl)cc2Cl)Nc2nc(N)nn21` (stereo unspecified), 86.1% (inactive).
On the same count and under the same terms, with `COc1ccc(Cl)cc1N1C(=O)C2CCCN2C1c1ccc(F)c(F)c1` (stereo unspecified) the figure was 98.1% (inactive); with `Cc1ccc(N2C(=O)Nc3ccc(Br)cc3C2(O)C(=O)NCCCN(C)C)cc1C` (stereo unspecified), 91.7% (inactive); with `Cc1cccc(C2CC(c3ccccc3)Nc3ncnn32)c1` (stereo unspecified), 91.9% (inactive).

A short description of another assay: viability of PTEN-null HCT116 cells – cell-based, HCT116 clonal line, CellTiter-Glo, pilot screen (AID 824).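 Further: 0% = 20 µM Hyamine control and 100% = vehicle cell control.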 As to conditions: HCT116 PTEN-deleted viability, 60 h, at 10 µM, stronger effect = lower value. A general note: In ATP-based viability assays light output follows the ATP content of the culture.
`O=C(NCc1ccco1)c1ccc(CN2CCOCC2)cc1`: the viability was 105% (inactive).
Still for that read-out and setting: under `CCc1nnc(NC(=O)c2ccc(S(=O)(=O)N(CC)CC)cc2)s1` stands 90.9% (inactive).
The same measure, in the same setting: under `O=C(O)c1ccc(N2C(=O)CC(Cc3ccccc3)C2=O)cc1` (stereo unspecified) stands 100% (inactive); under `Cc1ccc(Cl)cc1N1CCN(C(=O)c2cc3c(=O)n(C)c4ccccc4c3n2C)CC1`, 23.5% (active); under `COc1cc(OC)cc(C(=O)Nc2cccc(C(C)=O)c2)c1`, 89.9% (inactive).
Consider `COc1ccc(OC)c(NC(=O)C(CC(C)C)NC(=O)C2CCCCC2)c1` (stereo unspecified), for which the viability is 86% (inactive).
`COc1cc2c(cc1OC)C(c1cccs1)NCC2` (stereo unspecified): the viability was 92.6% (inactive).
Regarding `COc1ccc(CCNC(=O)c2oc3ccc(S(=O)(=O)N4CCOCC4)cc3c2C)cc1OC`, the viability was 78.8% (inactive).
Regarding `CCOc1ccc2nc3ccc4[nH]onc4c3c2c1`, the viability was 66.5% (inactive).
